Assay results published in PubChem BioAssay AID463173 (ICCB-Longwood Screening Facility, Harvard Medical School, 2010).
The whole screen tested about 52,000 compounds, of which about 4,300 (8.3%) were called active. This is one part of a sample in which actives are shown more often than they occur. No stated cut-off is given here; in the data, active means survival mostly below about 52% (no sharp cut-off); inactive means mostly above about 56%.

system: DeltatarO mutant; assay: S. aureus survival, RN4220 and DeltatarO strains – OD600, teichoic acid synthesis inhibitors, primary screen (AID 463173); details: S. aureus RN4220 wild type/DeltatarO growth, OD600, 18 h, active compounds read low, screened at 18.75 µg/mL (by protocol)

Compound | survival
Cc1cccc2c1-c1sc(C(=O)NCCCN3CCN(c4ccccc4F)CC3)cc1CO2 | 63% (inactive)
CCOC(=O)c1cc(-c2ccc(OC)cc2)nn1Cc1ccccc1 | 66% (inactive)
COc1ccc(C(=O)N2CC(=O)Nc3ccc(F)cc3C2c2ccc(F)cc2)c(OC)c1 (stereo not given) | 58% (inactive)
COc1ccccc1C(=O)NCCn1cc(SCc2ccc(C)cc2)c2ccccc21 | 22% (active)
COc1ccccc1N1CCN(c2nc3ccc(C)cc3n3nnnc23)CC1 | 128% (inactive)
CC1(c2ccccc2)OC(=O)C(C#N)C12CCCCC2 (stereo not given) | 103% (inactive)
CC(=O)c1ccc(NC(=O)c2nc(-c3ccccc3)n(-c3ccc(Cl)cc3)n2)cc1 | 49% (active)
COc1ccccc1NC(=O)CN1C(=O)C(c2ccc(F)cc2)=NC12CCCCC2 | 72% (inactive)
CCC(Cc1ccccc1)NC(=O)c1csc2c1CCCCC2 (stereo not given) | 125% (inactive)
O=C(c1ccc(Cl)cc1)N(Cc1ccco1)Cc1ccco1 | 97% (inactive)
CCc1cccc(C)c1NC(=O)Cn1cc2c(n1)CCCCC2 | 90% (inactive)
CC(=O)c1cc(-c2ccc(F)cc2)n(CCC(=O)Nc2nc3ccc(C)cc3s2)c1C | 69% (inactive)
CC(C)NC(=O)CCSc1nc(-c2ccc3c(c2)OCO3)cc(C(F)(F)F)n1 | 57% (inactive)
COc1ccc(N2CCN(CCCNC(=O)c3cc(Nc4ccc(OC)cc4OC)nc4ccccc34)CC2)cc1 | 87% (inactive)
CCc1ccc(C2CC(=O)c3c([nH]c(C(=O)OC4CCCC4)c3C)C2)cc1 (stereo not given) | 97% (inactive)
O=C(NC1CCCCCC1)c1ccc2c(c1)sc1nc(-c3ccc(F)cc3)cn12 | 85% (inactive)
O=c1c2ccccc2n(Cc2ccccc2F)c(=O)n1-c1cccc(F)c1 | 68% (inactive)
CCOc1ccc(CNC(=O)c2cc3ccccn3n2)cc1 | 52% (active)
CCc1ccc(-c2[nH]c3c(c2-c2sc(C)c(C(=O)OC)c2O)c(=O)[nH]c(=O)n3C)cc1 | 23% (active)
COc1ccc(-c2nc(CSc3nncn4c3cc3oc(C)cc34)c(C)o2)cc1 | 56% (inactive)
O=C1c2[nH]nc(-c3ccccc3O)c2C(c2cccc(O)c2)N1Cc1ccncc1 (stereo not given) | 103% (inactive)
N#Cc1ccc(C(=O)Nc2ccc(Cl)c(-c3nc4cc(Cl)ccc4o3)c2)c(F)c1 | 28% (active)
CCS(=O)(=O)N1CC(=O)N(c2cc(C)cc(C)c2)C(C)(C(=O)NC2CCCCC2)C1 (stereo not given) | 92% (inactive)
CCN(CC)N=Nc1ccc(S(=O)(=O)N=C(C)O)cc1 | 87% (inactive)

Compound | survival
COc1cc(NC(=O)c2cc(-c3cccc(Cl)c3)on2)c(OC)cc1Cl | 61% (inactive)
CCOc1ccccc1Nc1sc(C(=O)c2ccccc2)c(N)c1C(=O)NCCc1ccccc1 | 99% (inactive)
O=C(C1CCN(c2ncnc3c2nc2n3CCCCC2)CC1)N1CCN(c2ccc(F)cc2)CC1 | -1% (active)
CCN(CC)C(=O)Cn1c(=O)n(-c2ccc(Cl)cc2)c(=O)c2c3c(sc21)CCCCC3 | 89% (inactive)
CC1CCC(Nc2nc3c(-c4cccc(C(F)(F)F)c4)nnn3c3ccccc23)CC1 (stereo not given) | -3% (active)
COc1ccc(C(=O)CCC(=O)Nc2ccc(OC)c(Cl)c2)cc1 | 86% (inactive)
COc1ccc(NC(=O)c2ccc3c(SCC(=O)O)c4c(nc3c2)CCCC4)c(OC)c1 | 55% (inactive)
CCOC(=O)c1cnc2ccc(C)cc2c1Nc1ccc(OCc2ccccc2Cl)cc1 | 2% (active)
COc1ccc(-c2nc3cc(C)ccn3c2NC(=O)c2ccc(F)cc2)cc1 | 37% (active)
Cc1ccc2sc(N3CCN(C(=O)CCS(=O)(=O)c4ccc(Cl)cc4)CC3)nc2c1C | 64% (inactive)
Cc1ccc(C)c(NC(=O)Nc2csc3c2CCCC3)c1 | 75% (inactive)
COc1cccc(CNC(=O)Cc2c(C(=O)O)c(C)cn2C)c1 | 8% (active)
COc1cc2c(=O)c(C(=O)c3ccc(C)c(C)c3)cn(Cc3ccccc3)c2cc1OC | 79% (inactive)
COc1cc2c(cc1NC(=O)COc1cc(C)ccc1C)oc1ccccc12 | 79% (inactive)
CN(C)c1ccc(C(CNC(=O)c2ccccc2Cl)N2CCCC2)cc1 (stereo not given) | 81% (inactive)
O=C(O)CCCc1nc2ccccc2s1 | 75% (inactive)
Cc1ccc(Cl)cc1-n1c(CCC(=O)O)ccc1-c1cccs1 | 38% (active)
CCOc1ccccc1NC(=O)c1c2c(nc3ccccc13)C(=O)N(C1CCCCC1)C2 | 55% (inactive)
COc1ccc(-c2nc(CSCC(=O)N3CCN(c4cccc(C)c4C)CC3)c(C)o2)cc1OC | 49% (inactive)
O=C(c1cccn1-c1nnc(N2CCCC2)s1)N1CCN(c2ccccc2)CC1 | 25% (active)
COc1ccc(S(=O)(=O)N2CCN(Cc3ccc4c(c3)OCO4)CC2)cc1OC | 43% (active)
COC(=O)CSc1ccc2nnc(CCNS(=O)(=O)c3ccccc3)n2n1 | 118% (inactive)
CC1=C(C(=O)Nc2ccccc2Cl)C(c2cccs2)n2ncnc2N1 (stereo not given) | 101% (inactive)
COc1cc(OC)c(C2C(C(=O)Nc3ccccc3)=C(C)Nc3ncnn32)cc1OC (stereo not given) | 72% (inactive)

Compound | survival
O=C(Nc1nnc(S(=O)(=O)N2CCCCCC2)s1)c1ccccc1F | 47% (active)
CCOc1cc(-c2ccc(OC(=O)c3ccccc3Cl)c(OC)c2)cc(=O)c2c(C)oc(C)c12 | 69% (inactive)
CCOC(=O)c1cnc2c(C)cc(C)cc2c1Nc1ccc(N2CCOCC2)cc1 | 14% (active)
COc1ccc(S(=O)(=O)NCCSc2nnnn2-c2ccccc2)cc1OC | 127% (inactive)
Nc1cnc2cccc3c2c1-c1ccccc1C3=O | 86% (inactive)
Cc1ccccc1N(C)C(=O)c1noc2c1COc1ccccc1-2 | 72% (inactive)
COC(=O)c1c(NC(=O)c2cccc(OC)c2)sc2c1CCC(C(C)(C)C)C2 (stereo not given) | 43% (active)
CCN(CC)C(=O)c1cc(-c2ccccc2)on1 | 101% (inactive)
Cc1ccc(Cl)cc1N1CCN(C(=O)c2ccc3c(c2)N(Cc2ccccc2)CCS3)CC1 | 74% (inactive)
COc1ccc(CC(=O)Nc2ccc3nc(Nc4ccc(OC)cc4)cc(C)c3c2)cc1 | 55% (inactive)
CC(C)c1ccc(NC(=O)CSC2=Nc3ccccc3C3=NC(CC(=O)NCCc4ccccc4)C(=O)N23)cc1 (stereo not given) | 72% (inactive)
CCc1nnc(SC(CC)C(=O)Nc2cc(C)ccc2C)c2cc3occc3n12 (stereo not given) | 79% (inactive)
Cc1n[nH]c(C)c1S(=O)(=O)N(CC(=O)NCc1ccccc1Cl)c1ccc(C(C)C)cc1 | 52% (inactive)
CCOCCn1ccc2c(OCC(=O)Nc3cc(C)cc(C)c3)cccc2c1=O | 83% (inactive)
CCOC(=O)c1ccc(NC(=O)C2(S(=O)(=O)c3ccc(Cl)cc3)CC2)cc1 | 75% (inactive)
O=C1CCc2cc(S(=O)(=O)NCc3ccc(Cl)cc3)cc3c2N1CC3 | 77% (inactive)
CCOCCn1ccc2c(OCC(=O)Nc3ccc(C(N)=O)cc3)cccc2c1=O | 37% (active)
Cc1cc(C)c(NC(=O)CN2c3ccccc3S(=O)(=O)c3ccccc32)c(C)c1 | 106% (inactive)
Cc1nc2c(c(C)nn2-c2ccccc2)c(C)c1CCC(=O)NCCc1ccccc1 | 58% (inactive)
COc1ccc(-c2noc(CCC(=O)NCc3ccc(C)cc3)n2)cc1 | 103% (inactive)
CCOC(=O)c1nc(Nc2ccc(Cl)cc2)c2c(C)noc2n1 | 68% (inactive)
CC(C)(C)c1cc(CN2CCOCC2)c(C(=O)O)o1 | 92% (inactive)
COc1ccc2oc(-c3ccc(C)c(NC(=O)Cc4ccc(Cl)cc4)c3)nc2c1 | 151% (inactive)
CC(=O)c1cccc(NC(=O)CSc2nc3c(=O)n(C)c(=O)n(C)c3n2C)c1 | 79% (inactive)

Compound | survival
CCOc1cc(CNC(=O)c2ccc3c(c2)NC(=O)C2CCCCN32)cc(OCC)c1OCC (stereo not given) | 107% (inactive)
COc1ccc(-n2c(SCC(=O)N3CCc4ccccc43)nc3c([nH]c4ccccc43)c2=O)cc1 | 92% (inactive)
COC(=O)c1ccccc1NC(=O)c1cc2nc(-c3ccc(OC)cc3)cc(C(F)(F)F)n2n1 | 36% (active)
COc1ccccc1CNC(=O)Cn1c(=O)ccc2cc(S(=O)(=O)N3CCCC3)ccc21 | 69% (inactive)
Cc1ccc(N2C(=O)SC(Nc3ccccc3)C2=O)cc1 (stereo not given) | 83% (inactive)
O=C(Cn1ncc2c([nH]c3ccccc32)c1=O)Nc1cc(F)ccc1F | 81% (inactive)
COc1ccc(NC(=O)CCCc2nnc3n(C(C)C)c(=O)c4sccc4n23)cc1Cl | 93% (inactive)
CCCSc1ncc(Cl)c(C(=O)NCc2ccc(C)cc2)n1 | 57% (inactive)
COc1ccccc1CNC(=O)C1CCN(S(=O)(=O)c2c(C)noc2/C=C/c2cccs2)CC1 | 59% (inactive)
CC(=O)c1ccc(NC(=O)C2CCC(CNS(=O)(=O)c3ccc(Br)s3)CC2)cc1 (stereo not given) | 69% (inactive)
Cc1cc(C)cc(NC(=O)c2sc3nc4n(c(=O)c3c2C)N=C(c2ccccc2)CS4)c1 | 69% (inactive)
COC(=O)c1sccc1S(=O)(=O)N1CCN(c2ccccc2OC)CC1 | 74% (inactive)
COc1ccc(OC(=O)c2nc(SCc3ccc(C)cc3)ncc2Cl)cc1 | 57% (inactive)
NC(=O)CSc1nnnn1C1CCCCC1 | 71% (inactive)
Cc1cccc(C(CC(=O)NCC2(c3ccccc3)CCCC2)c2ccccc2)c1O (stereo not given) | 38% (active)
O=C(Nc1nc2n(n1)C(c1ccccc1)C=C(c1ccccc1)N2)c1ccc(Cl)c([N+](=O)[O-])c1 (stereo not given) | 63% (inactive)
Cc1cc(NC(c2nnc(-c3ccccc3)o2)c2ccccc2F)ccc1Br (stereo not given) | 40% (inactive)
CCc1ccc(NC(=O)c2ccc3c(O)c(S(=O)(=O)c4ccc(Cl)cc4)c(=O)[nH]c3c2)cc1 | 75% (inactive)
Cc1cccc(CCNCc2cc3cc4c(cc3[nH]c2=O)OCO4)c1 | 85% (inactive)
O=C(c1ccc2c(c1)N(Cc1cccc(Cl)c1)C(=O)c1ccccc1S2(=O)=O)N1CCCC1 | 115% (inactive)
COc1ccc(Nc2ncc(C(=O)Nc3ccc(F)cc3F)c3ccccc23)cc1 | 35% (active)
CCOC(=O)N1N=C(C)CC1(O)c1ccccc1 (stereo not given) | 90% (inactive)
CC(C)CN(CCCNC(=O)c1cc(-c2ccc(Br)s2)nc2ccccc12)CC(C)C | 91% (inactive)
